UDG counter: blocks uracil-DNA glycosylase in AID counter-screen | FRET deamination/UDG coupled assay, UDG read, 4 h | Potency, µM (series often up to 115 µM), for the others: at the highest dose activity change, negative = inhibition, hits mostly inhibitors | hit rate 0.14% among 91,000; also: nearly all actives have a fitted effect of over 65% in size
AID inhibitor: blocks human AID cytidine deaminase activity; Potency, µM (series often up to 115 µM), usual class: inhibitors; AID 1347428; AID deamination FRET fluorescence, UDG-coupled, 4 h; hit rate 0.32% among 91,000; Q9GZX7; also: nearly all actives have a fitted effect of over 25% in size
Target sequence (Q9GZX7 whole entry, looked up): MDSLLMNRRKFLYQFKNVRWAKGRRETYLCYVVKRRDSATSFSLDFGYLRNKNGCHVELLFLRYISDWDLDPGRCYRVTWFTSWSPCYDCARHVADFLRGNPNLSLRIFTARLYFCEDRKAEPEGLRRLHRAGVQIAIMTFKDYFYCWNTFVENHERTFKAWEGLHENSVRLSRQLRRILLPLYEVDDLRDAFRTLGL
* marks the source's active call; other numbers are inactive results; i = inactive; ? = inconclusive; [ ] = dose if it differs, or a comment. This is a sample that favours compounds with a hit; in the whole collection about 0.4% have one here. Calls follow the shape of the dose curve; as a rule, active = well fitted curve in the direction sought with a large enough effect; inconclusive = small, poorly fitted or top-dose-only effect, or another doubt; inactive = no such curve, though single readings can be large; an effect the other way counts as inactive or inconclusive. % is scaled to controls: 0 for no effect and ±100 for the full control effect; potency is read from the fitted curve at half-maximal effect.

SMILES	UDG counter	AID inhibitor
CCSc1nc2sc3c(c2c(=O)n1-c1ccc(C)c(Cl)c1)CCN(C(C)=O)C3	?	i
OCCNc1nc(Nc2ccc(Cl)c(Cl)c2)nc2nccnc12	-3.7%	35.5µM*
CCN(CC)CCNC(=O)c1ccc2c(=O)n3nc(Nc4ccccc4)sc3nc2c1	-8.6%	70.8µM*
O=C(Nc1cccc(C(=O)Nc2ccc(S(=O)(=O)O)c3cc(S(=O)(=O)O)cc(S(=O)(=O)O)c23)c1)Nc1cccc(C(=O)Nc2ccc(S(=O)(=O)O)c3cc(S(=O)(=O)O)cc(S(=O)(=O)O)c23)c1	-8.1%	50.1µM*
O=C(Nc1ccc(Cl)c(Cl)c1)C12CC3CC(CC(C3)C1)C2	2.1%	i
Cc1oc(-c2ccccc2Cl)nc1CS(=O)(=O)CC(=O)NC(C)c1ccccc1 (stereo not drawn)	-14.7%	?
Cc1ccc(C(=O)NC2=C(C#N)CCC2)cc1	-5.4%	i
CC1CCCCN1C(=O)CSc1nc2ccccc2nc1Cc1ccccc1 (stereo not drawn)	-18.5%	50.1µM*
Cc1ccc2nc(/C(C#N)=C/c3ccccc3OCc3ccc(Cl)cc3Cl)[nH]c2c1	-4.9%	i
COc1ccc(OC)c(CNC(=O)c2nn(C)c3c2CS(=O)(=O)c2ccccc2-3)c1	-3.1%	39.8µM*
COc1ccc(OCCn2c(C3CC(=O)N(c4ccc(F)cc4)C3)nc3ccccc32)cc1 (stereo not drawn)	-25.5%	?
COc1cc(/C=C(/C#N)c2nc3ccccc3[nH]2)ccc1OCCc1ccccc1	11.1%	i
CC(CN(CCN(C)C)Cc1ccccc1)c1ccccc1 (stereo not drawn)	4.2%	i
Cc1cccc(NC(=O)c2c(NC(=O)C(F)(F)F)sc3c2CCCCC3)c1	-8.9%	79.4µM*
CCN(CC)CCCNC(=O)c1oc2c(c1C)-c1nn(Cc3ccc(Cl)cc3)cc1CC2	-12.3%[57.5 µM]	i
CCOc1ccc2nc(C)cc(Nc3ccccc3OCC)c2c1	?	79.4µM*
CC(=O)OC1=CSc2cccc3cccc1c23	-2.5%	i
CCC(=O)Oc1c(Sc2ccc(Cl)cc2)c(C)nn1C(C)(C)C	79.4µM*	i
CCOc1ccc2oc(C(=O)N3CCN(CC(=O)Nc4c(C)cccc4C)CC3)c(C)c2c1	-3.0%	i
COc1ccccc1CN1CCC(CNC(=O)c2cnn(-c3ccc(Cl)cc3)c2C2CCN(C(=O)OC(C)(C)C)CC2)CC1	?	44.7µM*
COc1ccc(C(CC(=O)c2ccco2)SCCO)cc1OC (stereo not drawn)	-5.3%	i
Cc1nn(CC(=O)Nc2nc3ccc(F)cc3s2)c(=O)c2ccccc12	0.3%	i
CC(OC(=O)CSc1nc2ccccc2o1)C(=O)NC1(C#N)CCCCC1 (stereo not drawn)	14.2%	i
Cc1ccc(NS(=O)(=O)c2cc([N+](=O)[O-])ccc2N/N=C/c2ccccc2)c(C)c1	-2.1%	i
CCc1ccc(C(=O)c2cn(Cc3ccc(F)cc3)c3cc(OC)c(OC)cc3c2=O)cc1	-24.1%	35.5µM*
SMILES	UDG counter	AID inhibitor
Fc1ccccc1Cn1c(-c2ccccc2)nc2ccccc21	?	44.7µM*
O=C(CSc1nccn1-c1ccc(Cl)cc1)Nc1ccc(Cl)c(Cl)c1	-4.8%	i
N#Cc1ccccc1OCCN1CCc2ccccc2C1	3.6%	i
Cc1nn(CC(=O)Nc2nc3ccccc3s2)c(=O)c2ccccc12	-1.0%	i
Cc1cccc(N2CCN(C(=O)C(C)n3nc(C)n4c(cc5occc54)c3=O)CC2)c1C (stereo not drawn)	-18.2%	?
CNc1oc(-c2ccccc2F)nc1S(=O)(=O)c1ccc2c(c1)OCCO2	79.4µM*	i
CCCOC(=O)c1cccc(Nc2nc(C(=O)OCC)nc3ccccc23)c1	89.1µM*	i
Cc1cc(-n2c(C)nc3ccccc3c2=O)ccc1NC(=O)c1ccccc1[N+](=O)[O-]	-14.2%	i
CSc1ccc(C2CC(C)=NN2c2nc(-c3ccccc3)cs2)cc1 (stereo not drawn)	-12.7%	i
O=C(c1ccc(F)cc1Cl)N1CCN(c2cn[nH]c(=O)c2Cl)CC1	6.2%	i
CCCCn1c(SCC(=O)c2ccc(Cl)cc2)nc2c1c(=O)[nH]c(=O)n2C	-10.1%	i
COC(=O)CSc1nc2c(c(-c3cccs3)c1C#N)CCCC2	-6.2%	i
CC(C)c1ccc(Nc2ncnc3onc(-c4ccc(F)cc4)c23)cc1	89.1µM*	?
N#Cc1ccccc1OCc1csc(-c2ccccc2)n1	89.1µM*	?
CCOc1ccc(-n2c(SCc3nc(-c4ccccc4C)no3)nnc2-c2ccccc2)cc1	8.0%	i
CCn1cc(S(=O)(=O)c2ccc(OC)cc2)c(=O)c2cc(F)c(N3CCCCCC3)cc21	-8.7%	i
COc1ccccc1-n1c(SCC(N)=O)nc2c(c1=O)C1(CCCCC1)Cc1ccccc1-2	-11.0%	i
CC(=O)N1CCN(c2oc(/C=C/c3ccc(F)cc3)nc2C#N)CC1	0.0%	i
Cc1ccc(-n2c(SCC(N)=O)nc3c(c2=O)C2(CCCC2)Cc2ccccc2-3)cc1	79.4µM*	i
Cc1cccc(C)c1Nc1c(-c2ccc(Cl)s2)nc2ncccn12	?	44.7µM*
CCC1=Nc2cc(C(=O)NCc3ccccc3Cl)ccc2Sc2ccc(C)cc21	-5.6%	i
CC(C)Cc1nc2cccnc2n1C1CCN(S(=O)(=O)c2ccc3c(c2)CCCC3)CC1	79.4µM*	i
COc1ccc(S(=O)(=O)N2CCn3cccc3C2c2cccs2)cc1C (stereo not drawn)	11.1%	i
C#CCN1CCN(CCOc2ccc(Cl)cc2)CC1	10.0%	i
CC1Cc2ccccc2N1S(=O)(=O)c1nnc(NC(=O)c2ccccc2)s1 (stereo not drawn)	4.2%	i
SMILES	UDG counter	AID inhibitor
CCN(CC)C(=O)CSc1nc(-c2ccccc2F)nc2c1Cc1c(CO)cnc(C)c1O2	4.9%	28.2µM*
CC(=O)N(CCC1(CCC(C)C)CCOC(C)(C)C1)Cc1ccco1 (stereo not drawn)	8.0%	i
COC(=O)c1cccc(COC(=O)c2ccc(CO)cc2)c1	-3.6%	i
CCOc1ccc(NC(=O)C(c2ccccc2)c2ccccc2)c2cccnc12	-6.6%	i
Cc1cc(C)c(C(=O)Cn2cnc3c2c(=O)n(C)c(=O)n3C)cc1C	-0.9%	i
COc1ccc(-c2nc(SCC(=O)c3ccc(Cl)cc3)n[nH]2)cc1	26.9%	i
Cc1nc2nc(NC(=O)c3ccc(C(C)(C)C)cc3)[nH]n2c(=O)c1Cc1ccccc1	0.0%	?
OCCNc1nc(Nc2cccc(Cl)c2)nc2nccnc12	1.3%	79.4µM*
Cc1ccc(CN(Cc2ccco2)C(=O)COc2c(C)cc(C)cc2C)cc1	-29.8%	?
Cc1ccc(C(NC(=O)CSc2nnnn2C2CCCCC2)c2cccs2)cc1 (stereo not drawn)	-3.2%	i
Cc1ccc(Cc2nc3ccccc3nc2SCC(=O)N2CCC(C)CC2)cc1	-12.2%	?
O=C(Cn1nnc(-c2cccc(C(F)(F)F)c2)n1)N1CCCC1c1ccc2c(c1)OCCO2 (stereo not drawn)	-8.0%	i
CSc1cccc(N2CC(C(=O)O)CC2=O)c1 (stereo not drawn)	-3.8%	i
CC1Sc2ccc(C(=O)NNC(=O)CSc3cccc4cccnc34)cc2NC1=O (stereo not drawn)	-0.1%	22.4µM*
